# The full list was thinned out, with hits kept by preference.
# Pf Dd2 growth: qHTS Primary assay for Inhibitors of Plasmodium falciparum Dd2 growth in vitro | P. falciparum Dd2 growth, SYBR Green, 72 h | Potency, µM (top dose mostly 28.9 µM), without a hit: at the highest dose activity, negative = inhibition, hits mostly inhibitors | 120,000 tested, 4.3% active | AID 1347417, 2020; active = well fitted inhibition curve with a large enough effect;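 note: plate controls were DMSO vehicle for no effect and reference drug for full effect; nearly all actives have a fitted effect of over 65% in size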
#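 Readout: SYBR Green fluorescence, 485 nm excitation, 535 nm emission, after ~16 h lysis at 37C. Before that, Dd2-infected red cells (2.5% hematocrit) grew 72 h with compound, 29 uM top final concentration.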
# * marks the source's active call; other numbers are inactive results; i = inactive; [ ] = dose if it differs, or a comment. Potency is the fitted concentration of half-maximal effect.
SMILES,Pf Dd2 growth
O=C([C@H]1C[C@H](Oc2cccnc2)CN1C(=O)Nc1ccccc1)N1CCOCC1,0%
O=C(c1ccc(Cl)cc1)c1cn(Cc2ccccc2)c2cc3c(cc2c1=O)OCCO3,11µM*
O=C(CCCCCn1c(=O)[nH]c2ccccc2c1=O)NCCc1ccccc1,-5%
COc1ccccc1CNC(=O)CSc1ncc2c(n1)-c1ccc(Cl)cc1N(Cc1ccccc1)S2(=O)=O,1%
CC1=C(C(=O)Nc2ccccc2)C(c2ccc(C(=O)O)cc2)n2ncnc2N1 (stereo not given),i
COCCOC1CCOC2(CCN(C(=O)c3ccccn3)CC2)C1 (stereo not given),13%
COc1ccc(-c2nc(CSCC(=O)N3CCN(c4cccc(C)c4C)CC3)c(C)o2)cc1OC,10µM*
COC[C@H]1CCCN1C(=O)C[C@@H]1O[C@H](CNC(=O)NC(C)C)[C@@H](O)[C@H]1O,35%[44.1 µM]
CC(=O)NC1(C)CN(Cc2ccc(-c3cccc(F)c3)s2)C1,-22%[44.1 µM]
COc1ccc(CN2Cc3cc(NC(=O)c4ccc(F)cc4)ccc3OC(C)C2=O)c(OC)c1 (stereo not given),i
CC1=C(C(=O)OC(C)C)C(c2ccccc2F)N2C(CC(=O)N3CCCC3)=CSC2=N1 (stereo not given),i
CCCCN1C(=O)c2ccccc2C(C(=O)NCc2ccncc2)C12CCCCC2 (stereo not given),-28%
CCc1sc(Nc2cccc(C)c2)nc1-c1cc2cccc(OC)c2oc1=O,-1%
COc1ccc(-c2nc(C(C)C)nc3c2CCN(C(C)=O)CC3)cc1,i
Cc1ccc(CNC(=O)c2cccn2-c2nnc(N3CCCC3)s2)cc1,i
COc1ccc(CCC(=O)Nc2cccc(-c3nnc4n3CCCC4)c2)cc1,7.9µM*
Cc1cccc(-c2nc(SCCCOc3ccc(Cl)c(C)c3)n3[nH]c(=O)cc3n2)c1,i
O=C(c1cccc(OC(F)(F)F)c1)N1CCCC1c1nncn1Cc1ccncc1 (stereo not given),-1%
CCc1ccc2nc(N(CCN(CC)CC)C(=O)c3cccs3)sc2c1,-10%
COc1ccc(OC)c(CN2CCN(Cc3ccccc3F)C(CCO)C2)c1 (stereo not given),i
COc1ccc(F)cc1CN1CCc2[nH]cnc2C1c1cccc(C#N)c1 (stereo not given),5.6µM*
O=C1CCN(S(=O)(=O)c2ccccc2)CCCN(C(=O)CN2CCCCCC2)CCN1,-2%
O=C(O)C1CCCN(Cc2ccccc2OCCCN2CCOCC2)C1 (stereo not given),-1%
CCOc1ccc(C(=O)NC2CCN(c3cc(-c4ccc(OC)cc4)[nH]n3)C2)cc1 (stereo not given),i
Cn1cc(CN2CCNc3cc(Nc4cccnc4)ncc3C2)cn1,-1%[44.1 µM]
SMILES,Pf Dd2 growth
Cn1cccc1CN1CCC(N2CC(OCC3CC3)C23CCCCC3)CC1 (stereo not given),0.63µM*
CN(C)Cc1nnc(C2CCCN(C(=O)c3cnn4ccccc34)C2)n1C (stereo not given),4%
O=C(c1cccc(Cl)c1)N1CCC(c2nn(-c3ccccc3)c(=O)[nH]2)CC1,i
O=C(NC1CCN(c2cc(C(F)(F)F)ncn2)CC1)c1ccco1,i
Cc1ccc(-n2ncc3c2CCCC3NC(=O)c2cc(C(C)C)no2)cc1C (stereo not given),-1%
Cc1ccc2c(C(=O)N3CCN(C4CCCCC4)CC3)cc(NC(=O)C(C)C)cc2n1,0%
COc1ccc(CC(=O)N2CCc3nc(C4CC4)nc(-c4ccc(Cl)cc4)c3C2)cc1,i
COCCc1noc(C2CN(C(=O)C3CCOC3)C2)n1 (stereo not given),13%
Cn1ccnc1-c1ccc(N2CCCC(CO)(Cc3cccc(Cl)c3)C2)nn1 (stereo not given),5µM*
CC(C)CCNC1(Cc2cc(CN3CCOCC3)on2)COC1,-10%[44.1 µM]
O=C(Nc1ccc(Br)cc1F)c1cc(S(=O)(=O)NC2CCCCC2)ccc1F,-15%
COc1cccc(CN2CCCCCCN(C)C(=O)[C@@H]3CCC[C@@H]32)n1,2.5µM*
Cc1cccc(NC(=O)c2sc3nc4c(cc3c2N)CN(C(C)C)CC4)c1,11µM*
O=c1[nH]ccn1C1CCN(Cc2ccc(C(F)(F)F)cc2)CC1,-17%[44.1 µM]
Cc1nc2ccc(C(=O)N3CCCn4nc(CO)cc4C3)cc2o1,0%
COc1cccc(CN2C[C@@H]3C(=O)N(CCCN4CCCC4=O)C(=O)[C@@H]3C2)c1,-8%
COc1ccc(CNC(=O)CC[C@H]2CNC(=O)[C@@H]3[C@@H](CCN3Cc3ccc(C(=O)O)cc3)N2C)cc1,7%
O=C1CCN(S(=O)(=O)c2ccccc2)CCCCCCN1,22%
CCOc1ccc(C2c3c(-c4ccc(C)cc4)n[nH]c3C(=O)N2c2ccc(Cl)cc2)cc1 (stereo not given),10µM*
O=C(CN1C(=O)NC(c2ccc(Cl)cc2)C2=C1COC2=O)Nc1ccc2c(c1)OCCO2 (stereo not given),-14%
CC(=O)N1CCC(C(=O)Nc2nc3c(s2)C[C@]2(C)CC[C@@H]4[C@H](OC(=O)[C@H]4C)[C@H]2[C@@H]3C)CC1,i
CNC(=O)NC[C@H]1CCN(Cc2ccc(F)cc2F)C[C@H]1N(C)C,-13%
O=C(c1cc(F)ccc1Cl)N1CCC(Cc2nc(-c3ccccc3)no2)CC1,i
Cc1cccc(CN2CCNc3cc(-c4ccnc(C)c4)ncc3C2)c1,i
COc1cc(CN2C[C@@H](CO)[C@H](NC(=O)c3ccccc3)C2)ccc1F,5.6µM*
SMILES,Pf Dd2 growth
COCCOCc1nc(C2CCN(C(=O)NCc3ccc(C)cc3)CC2)no1,-25%
Cc1cccc(N2Cc3c(NCc4ccc5c(c4)OCO5)ncnc3N(C)CC2=O)c1,-28%
CCOC(=O)c1ccccc1NC(=O)CN1C(=O)NC(c2ccc(Cl)cc2)C2=C1COC2=O (stereo not given),-3%
O=C(CN1CCCCCC1)NCC1Cn2cccc2C(=O)N1Cc1ccccc1 (stereo not given),4µM*
Cc1ccc(-c2nnc(C3CN(C(=O)c4cccc(C)c4)CC34CCOCC4)o2)cc1 (stereo not given),i
COc1ccc(CCNC(=O)c2ccc3[nH]c(C)c(C)c3c2)cc1OC,i
CC(C)C[C@@H](NC(=O)C1=C[C@@H](NC(=O)c2cccs2)[C@@H](O)[C@H](O)C1)C(N)=O,12%[44.1 µM]
CC(=O)NCCc1ncc(C)n1C1CCCC1,-3%
CCOc1ccc(NC(=O)Cn2nc(Cc3ccncc3)c3ccccc3c2=O)cc1,-8%
CC(=O)NC1(C)CCN(Cc2ccc(-c3cccc4ncccc34)cc2)C1 (stereo not given),i
CCCn1c2ccccc2c2cnn(CC(=O)N3CCCC(C)C3)c(=O)c21 (stereo not given),-11%
CCCNC(=O)N1CCC(n2c(C)cnc2C2CCOCC2)CC1,11%
Cc1ccc(C)c(CN2C(=O)CSc3ccc(C(=O)NCc4ccccc4)cc32)c1,-14%
O=C(Cn1ncc2c3ccccc3n(Cc3ccccc3F)c2c1=O)N1CCCCCC1,10µM*
c1ccc(CN2CCC(Oc3nccnc3N3CCc4ccccc43)C2)nc1 (stereo not given),4µM*
CCNC(=O)N1CCCC1c1noc(CCC(=O)N2CCN(c3ccccc3)CC2)n1 (stereo not given),-18%
CCCC1=Nc2cc(C(=O)NC3CCCCC3)ccc2Sc2ccc(C)cc21,10µM*
COCc1nc2nc(-c3ccccc3)c(-c3ccccc3O)cc2n1C,4.5µM*
O=C(N[C@H](c1ccccn1)C1CC(O)C1)c1cccc(Cn2cccn2)c1 (stereo not given in full),-9%
CCCN1C(=O)c2[nH]nc(-c3ccc(OC)cc3)c2C1c1ccccn1 (stereo not given),-19%
O=C(CCc1conc1-c1ccccc1)N1CCN(c2ccccc2Cl)CC1,i
COc1ccc(Cl)cc1NC(=O)Cn1nc(C(F)(F)F)c2c1CCCC2,6%

# Compound activity deposited in PubChem BioAssay by National Center for Advancing Translational Sciences (NCATS).
